Columns and labels:
Test in all cases: DAPPL (digital affinity profiling via proximity ligation, sequencing); 10 mM Tris-HCl pH 7.5, 50 mM NaCl, 1 mM DTT, 4% glycerol, room temperature, 30 min; GST-TFs on glutathione beads, 16-mer random dsDNA library, 0.1% formaldehyde crosslink after washing; high values mean tight binding
[1] = biological target: T1, FEV (Homo sapiens, UniProt Q99581 1-238); conditions: protein: recombinant; tags: N-terminal GST; dsDNA, one strand shown
T1 sequence: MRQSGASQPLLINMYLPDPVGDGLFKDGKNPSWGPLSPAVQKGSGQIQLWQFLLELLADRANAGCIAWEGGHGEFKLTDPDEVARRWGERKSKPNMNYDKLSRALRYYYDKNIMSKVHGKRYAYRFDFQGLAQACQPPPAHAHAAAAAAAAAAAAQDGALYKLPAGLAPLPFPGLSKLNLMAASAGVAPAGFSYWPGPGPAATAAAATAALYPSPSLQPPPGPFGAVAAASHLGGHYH
Procedure, shortened: (§1)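 Yeast served to express human transcription factors as GST fusions, which were then captured on glutathione beads and labelled with DNA barcodes. Pooled with a tag-only sample, they were incubated with 200 nmole of a 16-mer random double-stranded DNA library for 30 min at room temperature in Tris/NaCl/DTT/glycerol buffer, washed, crosslinked with 0.1% formaldehyde, ligated by proximity, amplified by PCR and sequenced. Dividing each hexamer's read frequency for a factor by its frequency for the tag-only sample gives the binding signal.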

[2] = biological target: ETV5 (Homo sapiens, UniProt P41161 1-510); conditions: protein: recombinant; tags: N-terminal GST; dsDNA, one strand shown
Sequence of ETV5 (P41161 whole entry): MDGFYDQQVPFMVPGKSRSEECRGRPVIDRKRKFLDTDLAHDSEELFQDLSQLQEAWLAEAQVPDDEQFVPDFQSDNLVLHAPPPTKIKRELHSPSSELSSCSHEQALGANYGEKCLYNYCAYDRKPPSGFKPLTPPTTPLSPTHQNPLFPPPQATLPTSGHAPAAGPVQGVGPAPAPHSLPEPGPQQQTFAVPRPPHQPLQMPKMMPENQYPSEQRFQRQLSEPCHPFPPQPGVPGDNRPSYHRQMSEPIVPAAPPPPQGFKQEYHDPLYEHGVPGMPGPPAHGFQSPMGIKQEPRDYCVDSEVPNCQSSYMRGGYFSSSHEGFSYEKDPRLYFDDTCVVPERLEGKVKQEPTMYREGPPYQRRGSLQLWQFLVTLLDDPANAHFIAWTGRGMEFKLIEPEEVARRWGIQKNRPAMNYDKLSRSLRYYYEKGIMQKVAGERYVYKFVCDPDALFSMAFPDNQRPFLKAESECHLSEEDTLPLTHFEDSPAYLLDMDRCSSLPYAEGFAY
Procedure, shortened: as §1

[3] = biological target: HSF1 (Homo sapiens, UniProt Q00613 1-529); conditions: protein: recombinant; tags: N-terminal GST; chain copies: 3; dsDNA, one strand shown
Sequence of HSF1 (Q00613 whole entry): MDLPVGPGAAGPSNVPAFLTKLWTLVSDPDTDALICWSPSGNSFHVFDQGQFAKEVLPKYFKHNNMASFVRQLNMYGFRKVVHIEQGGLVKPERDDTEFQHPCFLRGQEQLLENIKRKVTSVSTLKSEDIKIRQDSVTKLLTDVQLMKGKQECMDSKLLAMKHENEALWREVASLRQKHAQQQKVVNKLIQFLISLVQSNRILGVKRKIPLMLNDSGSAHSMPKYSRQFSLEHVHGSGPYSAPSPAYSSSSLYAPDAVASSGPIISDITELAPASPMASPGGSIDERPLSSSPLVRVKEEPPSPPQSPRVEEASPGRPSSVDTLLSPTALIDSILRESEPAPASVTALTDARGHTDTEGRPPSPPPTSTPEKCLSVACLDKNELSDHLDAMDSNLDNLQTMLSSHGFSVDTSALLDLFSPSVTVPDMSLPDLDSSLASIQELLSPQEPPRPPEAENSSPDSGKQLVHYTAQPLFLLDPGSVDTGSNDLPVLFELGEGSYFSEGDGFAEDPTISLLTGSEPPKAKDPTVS
Procedure, shortened: as §1

[4] = biological target: T2, SPIC (Homo sapiens, UniProt Q8N5J4 1-248); conditions: protein: recombinant; tags: N-terminal GST; dsDNA, one strand shown
T2 sequence: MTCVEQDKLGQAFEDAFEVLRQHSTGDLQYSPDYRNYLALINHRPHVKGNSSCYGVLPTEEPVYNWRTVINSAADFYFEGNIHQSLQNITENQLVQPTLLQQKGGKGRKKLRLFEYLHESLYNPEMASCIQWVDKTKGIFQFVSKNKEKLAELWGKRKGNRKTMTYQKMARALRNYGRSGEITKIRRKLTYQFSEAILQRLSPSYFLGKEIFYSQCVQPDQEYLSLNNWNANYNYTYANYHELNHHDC
Procedure, shortened: as §1

[5] = biological target: ELF4 (Homo sapiens, UniProt Q99607 1-663); conditions: protein: recombinant; tags: N-terminal GST; dsDNA, one strand shown
Sequence of ELF4 (Q99607 whole entry): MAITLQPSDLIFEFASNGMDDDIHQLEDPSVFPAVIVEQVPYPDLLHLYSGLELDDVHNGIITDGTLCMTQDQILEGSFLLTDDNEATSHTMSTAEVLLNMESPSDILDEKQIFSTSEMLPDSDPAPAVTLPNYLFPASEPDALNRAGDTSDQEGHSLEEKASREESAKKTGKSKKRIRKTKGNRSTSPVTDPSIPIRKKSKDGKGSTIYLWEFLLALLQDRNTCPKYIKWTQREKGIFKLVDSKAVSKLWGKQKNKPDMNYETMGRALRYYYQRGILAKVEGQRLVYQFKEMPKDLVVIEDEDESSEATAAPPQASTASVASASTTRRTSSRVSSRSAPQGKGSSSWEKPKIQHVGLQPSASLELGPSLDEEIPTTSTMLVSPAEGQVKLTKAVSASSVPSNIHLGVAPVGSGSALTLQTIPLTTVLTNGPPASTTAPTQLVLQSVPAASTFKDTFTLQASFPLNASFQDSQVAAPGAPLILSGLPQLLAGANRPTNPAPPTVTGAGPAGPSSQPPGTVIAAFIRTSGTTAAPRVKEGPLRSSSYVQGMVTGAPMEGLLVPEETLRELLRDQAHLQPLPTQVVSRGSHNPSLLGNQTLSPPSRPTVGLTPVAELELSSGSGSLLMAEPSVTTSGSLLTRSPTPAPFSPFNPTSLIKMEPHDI
Procedure, shortened: as §1

[6] = biological target: T3, ELK4 (Homo sapiens, UniProt P28324-2 1-405); conditions: protein: recombinant; tags: N-terminal GST; dsDNA, one strand shown
T3 sequence: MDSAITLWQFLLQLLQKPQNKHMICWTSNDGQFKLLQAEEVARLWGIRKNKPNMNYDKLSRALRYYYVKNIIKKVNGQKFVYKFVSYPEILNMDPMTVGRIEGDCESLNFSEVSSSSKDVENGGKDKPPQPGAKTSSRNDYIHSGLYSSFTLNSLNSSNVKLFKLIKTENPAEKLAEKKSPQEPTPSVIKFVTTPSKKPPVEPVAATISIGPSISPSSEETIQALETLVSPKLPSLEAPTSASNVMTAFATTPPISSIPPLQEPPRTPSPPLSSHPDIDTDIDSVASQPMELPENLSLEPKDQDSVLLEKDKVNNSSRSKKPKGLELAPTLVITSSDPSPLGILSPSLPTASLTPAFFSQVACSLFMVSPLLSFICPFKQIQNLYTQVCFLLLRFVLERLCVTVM
Procedure, shortened: as §1

[7] = biological target: T4, ETV2 (Homo sapiens, UniProt O00321 1-342); conditions: protein: recombinant; tags: N-terminal GST; dsDNA, one strand shown
T4 sequence: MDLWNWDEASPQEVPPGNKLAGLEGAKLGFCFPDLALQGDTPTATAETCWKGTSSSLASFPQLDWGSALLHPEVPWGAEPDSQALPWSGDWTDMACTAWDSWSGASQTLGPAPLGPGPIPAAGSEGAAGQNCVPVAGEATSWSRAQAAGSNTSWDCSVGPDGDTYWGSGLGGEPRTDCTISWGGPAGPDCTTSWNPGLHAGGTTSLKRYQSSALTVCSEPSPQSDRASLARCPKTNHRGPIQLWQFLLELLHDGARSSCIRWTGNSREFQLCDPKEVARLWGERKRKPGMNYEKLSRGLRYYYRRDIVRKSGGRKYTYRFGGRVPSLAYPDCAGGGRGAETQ
Procedure, shortened: as §1

[8] = biological target: T5, ELF3 (Homo sapiens, UniProt P78545 1-371); conditions: protein: recombinant; tags: N-terminal GST; dsDNA, one strand shown
T5 sequence: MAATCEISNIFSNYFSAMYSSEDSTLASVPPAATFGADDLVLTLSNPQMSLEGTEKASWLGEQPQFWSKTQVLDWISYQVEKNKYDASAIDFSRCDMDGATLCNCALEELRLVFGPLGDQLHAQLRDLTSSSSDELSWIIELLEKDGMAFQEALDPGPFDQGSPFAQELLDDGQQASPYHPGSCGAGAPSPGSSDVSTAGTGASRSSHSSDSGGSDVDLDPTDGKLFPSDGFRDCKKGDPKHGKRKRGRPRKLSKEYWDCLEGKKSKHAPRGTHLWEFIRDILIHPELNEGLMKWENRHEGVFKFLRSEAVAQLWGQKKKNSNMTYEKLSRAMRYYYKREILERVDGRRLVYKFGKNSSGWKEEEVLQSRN
Procedure, shortened: as §1

[9] = biological target: CRX (Homo sapiens, UniProt O43186 1-299); conditions: protein: recombinant; tags: N-terminal GST; dsDNA, one strand shown
Sequence of CRX (O43186 whole entry): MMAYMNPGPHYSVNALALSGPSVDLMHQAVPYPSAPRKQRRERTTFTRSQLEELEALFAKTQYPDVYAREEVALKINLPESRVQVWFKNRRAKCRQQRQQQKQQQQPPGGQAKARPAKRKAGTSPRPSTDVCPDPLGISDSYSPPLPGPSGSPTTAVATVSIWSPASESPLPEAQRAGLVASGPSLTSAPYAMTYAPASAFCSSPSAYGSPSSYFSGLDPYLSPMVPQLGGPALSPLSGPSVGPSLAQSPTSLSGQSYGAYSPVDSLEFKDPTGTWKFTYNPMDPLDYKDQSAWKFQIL
Procedure, shortened: as §1

[10] = biological target: ETV1 (Homo sapiens, UniProt P50549 1-477); conditions: protein: recombinant; tags: N-terminal GST; dsDNA, one strand shown
Sequence of ETV1 (P50549 whole entry): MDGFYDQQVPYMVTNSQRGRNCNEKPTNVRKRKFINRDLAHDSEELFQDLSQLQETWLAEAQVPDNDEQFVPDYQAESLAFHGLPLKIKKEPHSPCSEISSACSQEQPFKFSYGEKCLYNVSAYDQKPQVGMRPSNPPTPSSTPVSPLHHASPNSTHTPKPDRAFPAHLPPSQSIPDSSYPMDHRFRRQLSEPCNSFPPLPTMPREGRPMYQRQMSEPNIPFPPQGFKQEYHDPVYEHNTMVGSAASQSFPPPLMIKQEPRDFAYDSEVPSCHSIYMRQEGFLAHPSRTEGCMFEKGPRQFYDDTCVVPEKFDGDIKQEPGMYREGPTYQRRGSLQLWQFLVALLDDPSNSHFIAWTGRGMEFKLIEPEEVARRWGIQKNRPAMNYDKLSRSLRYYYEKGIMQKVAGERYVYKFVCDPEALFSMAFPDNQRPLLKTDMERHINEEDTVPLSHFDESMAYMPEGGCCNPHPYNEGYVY
Procedure, shortened: as §1

With GATGTA the binding signal [1] was 1.4 fold enrichment (6-mer frequency, TF over GST control), the binding signal [2] was 1.37 fold enrichment (6-mer frequency, TF over GST control) and the binding signal [3] was 1.01 fold enrichment (6-mer frequency, TF over GST control). The binding signal [4] was 1.12 fold enrichment (6-mer frequency, TF over GST control), the binding signal [5] was 1.33 fold enrichment (6-mer frequency, TF over GST control) and the binding signal [6] was 1.28 fold enrichment (6-mer frequency, TF over GST control). The binding signal [7] was 1.18 fold enrichment (6-mer frequency, TF over GST control), the binding signal [8] was 1.53 fold enrichment (6-mer frequency, TF over GST control) and the binding signal [9] was 1.06 fold enrichment (6-mer frequency, TF over GST control). The binding signal [10] was 1.33 fold enrichment (6-mer frequency, TF over GST control).

Source: article PMC7862700, “An all-to-all approach to the identification of sequence-specific readers for epigenetic DNA modifications on cytosine”
